Laboratory results from PubChem BioAssay (NCATS).
Records with an inconclusive call do not appear. Where a structure was tested more than once in an assay, its records may differ in their call. Active and inactive are the calls of the source. Unless noted, calls follow the shape of the dose curve; as a rule, active = well fitted curve in the direction sought with a large enough effect; inconclusive = small, poorly fitted or top-dose-only effect, or another doubt; inactive = no such curve, though single readings can be large; an effect the other way counts as inactive or inconclusive. Non-standard residues stand in square brackets, D forms with d. Residues, ends and D or L forms follow the SMILES beside them. *: point of attachment. Sta = CC(C)C[C@H](N)[C@@H](O)CC(=O)O; Isovaleryl = CC(C)CC(=O)*

Columns and labels:
[1] = test system: Hek293T; assay: Primary qHTS to identify gynecologic anti-cancer compounds using libraries of approved drugs and bioactive compounds (AID 1345084); conditions: Gynecologic cancer cell panel viability, ATPlite luminescence, 48 h, control line for the selectivity index; series mostly up to 57.5 µM; also: % is scaled to controls: 0 for no effect and ±100 for the full control effect; nearly all actives have a fitted effect of over 55% in size
Summary of the method: (§1)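 Cells, 1,000 per well, plated 16 h, then exposed 48 h at 37 C to compounds. Viability by ATPlite luminescence after 15 min at room temperature.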

[2] = test system: JEG-3; assay: as above; conditions: Gynecologic cancer cell panel viability, ATPlite luminescence, 48 h; series mostly up to 57.5 µM
Summary of the method: as §1

[3] = test system: OV90; assay: as above; conditions: Gynecologic cancer cell panel viability, ATPlite luminescence, 48 h; series mostly up to 57.5 µM
Summary of the method: as §1

[4] = test system: PA-1; assay: as above; conditions: Gynecologic cancer cell panel viability, ATPlite luminescence, 48 h; series mostly up to 57.5 µM
Summary of the method: as §1

[5] = test system: SKOV3; assay: as above; conditions: Gynecologic cancer cell panel viability, ATPlite luminescence, 48 h; series mostly up to 57.5 µM
Summary of the method: as §1

[6] = test system: Tov-21-G; assay: as above; conditions: Gynecologic cancer cell panel viability, ATPlite luminescence, 48 h; series mostly up to 57.5 µM
Summary of the method: as §1

[7] = test system: Tov112D; assay: as above; conditions: Gynecologic cancer cell panel viability, ATPlite luminescence, 48 h; series mostly up to 57.5 µM
Summary of the method: as §1

[8] = Drug repurposing screens with cells derived from glioblastoma tumor samples (AID 1345199); conditions: GBM patient neurospheres viability, ATP luminescence, 48 h; also: nearly all actives have a fitted effect of over 40% in size; also: potency is read from the fitted curve at half-maximal effect; as to activity, negative = cell killing: % is scaled to controls: 0 for no effect and ±100 for the full control effect
Summary of the method: (§2)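 Four patient lines of CD133+ GBM neurospheres were screened at several concentrations; hits were retested in those lines plus three slower-growing GBM lines, using 48-hour treatment and ATP-based viability.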

[9] = test system: astro; assay: as above; conditions: viability, ATP luminescence, 48 h; series mostly up to 45.9 µM
Summary of the method: as §2

[10] = qHTS assay for small molecule activators of the human pregnane X receptor (PXR) signaling pathway (AID 720659; call rule not given here; also: 0% is about no effect)
[11] = qHTS assay to identify inhibitors of the type 1 interferon - major histocompatibility complex class I in skeletal muscle: Counter screen cell viability and HiBit confirmation (AID 1347412); conditions: iHSKM muscle cells + IFN-b, HiBiT or CellTiter-Glo, 24 h, at 45.9 µM (top of the series); also: % is scaled to controls: 0 for no effect and ±100 for the full control effect; nearly all actives have a fitted effect of over 60% in size
Summary of the method: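 Human myoblast knock-in line, 4.0 ng/ml IFN-beta stimulation, 24 h compound treatment. Endpoints: HiBiT lytic luminescence (HLA-B level) and CellTiter Glo (ATP). Dosing 12 concentrations, 3-fold steps, 46 uM highest final.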

[12] = at 20 µM (top of the series), tumour line C
[13] = at 21.2 µM (top of the series), tumour line B
[14] = at 45.9 µM (top of the series), tumour line B
[15] = at 45.9 µM (top of the series), tumour line D
[16] = at 46.1 µM (top of the series), tumour line C
[17] = at 21.2 µM (top of the series), tumour line D
[18] = at 21.3 µM (top of the series), tumour line A
[19] = at 46 µM (top of the series), tumour line A

Cc1nccn1CC1CCc2c(c3ccccc3n2C)C1=O (centres undefined)
inactive: Potency [1] | Potency [2] | Potency [3] | Potency [4] | Potency [5] | Potency [6] | Potency [7] | activity, negative = cell killing [8, 12] -25.3% | activity, negative = cell killing [8, 13] -23.2% | activity, negative = cell killing [8, 14] -6.55% | activity, negative = cell killing [8, 15] -25.8% | activity, negative = cell killing [8, 16] -22.8% | Potency [9]
active: Potency ([8]; tumour line A) 11.2 µM

COc1cc(OC)c(C(=O)CCCN2CCCC2)c(OC)c1
inactive: Potency [1] | Potency [2] | Potency [3] | Potency [4] | Potency [5] | Potency [6] | Potency [7] | activity, negative = cell killing [8, 12] 0.201% | activity, negative = cell killing [8, 13] -11.8% | activity, negative = cell killing [8, 17] -17.1% | activity, negative = cell killing [8, 18] -24.2% | Potency [9]

Nc1cc(C(Cl)=C(Cl)Cl)c(S(N)(=O)=O)cc1S(N)(=O)=O
inactive: Potency [1] | Potency [2] | Potency [3] | Potency [4] | Potency [5] | Potency [6] | Potency [7] | activity, negative = cell killing [8, 12] -2.9% | activity, negative = cell killing [8, 13] -5.37% | activity, negative = cell killing [8, 17] -20.2% | activity, negative = cell killing [8, 18] -22% | activity, negative = cell killing [8, 14] -15.5% | activity, negative = cell killing [8, 15] 2.04% | activity, negative = cell killing [8, 16] 10.7% | Potency [9]

CC1Cc2ccccc2N1NC(=O)c1ccc(Cl)c(S(N)(=O)=O)c1 (centres undefined)
inactive: Potency [1] | Potency [2] | Potency [3] | Potency [4] | Potency [5] | Potency [6] | Potency [7] | activity, negative = cell killing [8, 12] 27.9% | activity, negative = cell killing [8, 13] -2.89% | activity, negative = cell killing [8, 17] 1.12% | activity, negative = cell killing [8, 14] 9.62% | activity, negative = cell killing [8, 15] -0.642% | activity, negative = cell killing [8, 16] 0.368% | Potency [9]

CCC(C)(Oc1ccc(C2(c3ccc(OC(C)(CC)C(=O)O)cc3)CCCCC2)cc1)C(=O)O (centres undefined)
inactive: Potency [1] | Potency [2] | Potency [3] | Potency [4] | Potency [5] | Potency [6] | Potency [7] | activity, negative = cell killing [8, 14] -15.2% | activity, negative = cell killing [8, 15] -12.5% | activity, negative = cell killing [8, 19] -6.69% | activity, negative = cell killing [8, 16] -24.8% | Potency [9]

Cc1c(OCC(F)(F)F)ccnc1CS(=O)c1nc2ccccc2[nH]1 (centres undefined)
active: Potency ([8]; tumour line A) 10 µM
inactive: Potency [1] | Potency [2] | Potency [3] | Potency [4] | Potency [5] | Potency [6] | Potency [7] | activity, negative = cell killing [8, 14] -26% | Potency [9]

CC(=O)Nc1ccc(O)cc1
inactive: Potency [1] | Potency [2] | Potency [3] | Potency [4] | Potency [6] | Potency [7] | activity, negative = cell killing [8, 14] -10.5% | activity, negative = cell killing [8, 15] -3.31% | activity, negative = cell killing [8, 19] -25.4% | activity, negative = cell killing [8, 16] -7.56% | Potency [9] | outcome [10]

Clc1ccc(C(Cn2ccnc2)OCc2ccc(Sc3ccccc3)cc2)c(Cl)c1 (centres undefined)
inactive: Potency [1] | Potency [2] | Potency [3] | Potency [4] | Potency [5] | Potency [6] | Potency [7] | activity change, negative = inhibition ([11]; HiBiT) -10.3% | activity change, negative = inhibition ([11]; Viability) -8.18%

Cn1c(NCCN(CCO)CCCc2ccc([N+](=O)[O-])cc2)cc(=O)n(C)c1=O
inactive: Potency [1] | Potency [2] | Potency [3] | Potency [4] | Potency [6] | Potency [7] | activity, negative = cell killing [8, 14] -18.9% | activity, negative = cell killing [8, 15] -12.5% | activity, negative = cell killing [8, 16] -1.17% | Potency [9]
active: Potency ([8]; tumour line A) 7.08 µM

O=C(NCC1CCCCN1)c1cc(OCC(F)(F)F)ccc1OCC(F)(F)F (centres undefined)
inactive: Potency [1] | Potency [2] | Potency [3] | Potency [4] | Potency [6] | Potency [7] | activity, negative = cell killing [8, 19] 20.5% | activity, negative = cell killing [8, 16] -6.86%

N=C(N)c1ccc2cc(OC(=O)c3ccc(N=C(N)N)cc3)ccc2c1
inactive: Potency [1] | Potency [2] | Potency [3] | Potency [4] | Potency [6] | Potency [7] | activity, negative = cell killing [8, 14] -0.17% | activity, negative = cell killing [8, 15] -17% | activity, negative = cell killing [8, 16] 10% | Potency [9]

CN(C)C(=O)COC(=O)Cc1ccc(OC(=O)c2ccc(N=C(N)N)cc2)cc1
inactive: Potency [1] | Potency [2] | Potency [3] | Potency [4] | Potency [6] | Potency [7] | activity, negative = cell killing [8, 14] -12.3% | activity, negative = cell killing [8, 15] 2.44% | activity, negative = cell killing [8, 16] -19.5% | Potency [9]

CC(S)C(=O)NCC(=O)O (centres undefined)
inactive: Potency [1] | Potency [2] | Potency [3] | Potency [4] | Potency [5] | Potency [6] | Potency [7] | Potency [9]

COC(=O)C1=C(C)NC(C)=C(C(=O)OC(C)C)C1c1cccc2nonc12 (centres undefined)
inactive: Potency [1] | Potency [2] | Potency [3] | Potency [4] | Potency [5] | Potency [6] | Potency [7] | Potency [9]

CC(C)CC(=O)N[C@H](C(=O)N[C@H](C(=O)N[C@@H](CC(C)C)[C@@H](O)CC(=O)N[C@@H](C)C(=O)N[C@@H](CC(C)C)[C@@H](O)CC(=O)O)C(C)C)C(C)C (Isovaleryl-VV[Sta]A[Sta]-OH)
inactive: Potency [1] | Potency [2] | Potency [3] | Potency [4] | Potency [6] | Potency [7] | activity, negative = cell killing [8, 14] -11.5% | activity, negative = cell killing [8, 15] -9.71% | activity, negative = cell killing [8, 19] -22.1% | activity, negative = cell killing [8, 16] -23.6% | Potency [9]
